Source: PubChem BioAssay AID1159580 (chemical genetic matrix, 2015)
Hit rate of the full screen: of about 5,500 compounds, about 2,000 (36%) were called active. Inconclusive results (about 18%) are left out. Cut-off read from the data, not from the text of the source: active = normalized growth mostly below about 0.91 (no sharp cut-off); inconclusive = no clear call, values can overlap the other calls; inactive = mostly above about 0.92. The list shows a part of the results.

Assay: chemical genetic growth profiling, strain panel (AID 1159580);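 note: tested at 20 µM; growth read once vehicle control cultures reached saturation at 30 °C; 1 = growth at the plate median or of vehicle wells; lower values mean less growth of the strain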
Conditions: S. cerevisiae deletion strains, growth OD

Measured: normalized growth

O=C(NC(=O)c1c(F)cccc1F)Nc1ccc(Cl)cc1
inactive: locus YAL021C, strain ccr4, hits give low values 1.03 | locus YAL026C, strain drs2, hits give low values 1.01 | locus YAL030W, strain snc1, hits give low values 1.02 | locus YBL061C, strain skt5, hits give low values 1.01 | locus YBR009C, strain hhf1, hits give low values 1.02 | locus YBR023C, strain chs3, hits give low values 1.02 | locus YBR171W, strain sec66, hits give low values 1.03 | locus YBR231C, strain swc5, hits give low values 1.04 | locus YBR279W, strain paf1, hits give low values 1.01 | locus YCL011C, strain gbp2, hits give low values 1 | locus YCL016C, strain dcc1, hits give low values 1.02 | locus YCL061C, strain MRC1, hits give low values 1.01 | locus YCL069W, strain vba3, hits give low values 0.996 | locus YCR088W, strain abp1, hits give low values 1 | locus YDL005C, strain med2, hits give low values 1.05 | locus YDL040C, strain nat1, hits give low values 1.03 | locus YDR001C, strain nth1, hits give low values 1.02 | locus YDR069C, strain doa4, hits give low values 1.03 | locus YDR137W, strain rgp1, hits give low values 1.01 | locus YDR159W, strain sac3, hits give low values 1.04 | locus YDR195W, strain ref2 1.11 | locus YDR297W, strain sur2, hits give low values 1.03 | locus YDR334W, strain swr1, hits give low values 1.01 | locus YDR335W, strain msn5, hits give low values 1.03 | locus YDR392W, strain spt3, hits give low values 0.955 | locus YEL003W, strain gim4, hits give low values 1.03 | locus YEL037C, strain rad23, hits give low values 1.01 | locus YEL061C, strain CIN8 (second series), hits give low values 1.01 | locus YER015W, strain faa2, hits give low values 1.02 | locus YER016W, strain bim1, hits give low values 1.03 | locus YER111C, strain swi4, hits give low values 1.01 | locus YER155C, strain BEM2 (second series), hits give low values 1.02 | locus YFR010W, strain ubp6, hits give low values 1.01 | locus YGL167C, strain pmr1, hits give low values 1.02 | locus YGL173C, strain kem1, hits give low values 1.01 | locus YGL227W, strain vid30, hits give low values 1.03 | locus YGL240W, strain doc1, hits give low values 1.02 | locus YGL253W, strain hxk2, hits give low values 1.01 | locus YHR013C, strain ard1, hits give low values 1.03 | locus YHR027C, strain rpn1, hits give low values 1.02 | locus YHR030C, strain SLT2, hits give low values 1.06 | locus YHR079C, strain IRE1, hits give low values 1.04 | locus YHR142W, strain chs7, hits give low values 1.01 | locus YJL092W, strain hpr5, hits give low values 1.02 | locus YJL095W, strain BCK1 (second series), hits give low values 1.01 | locus YJL095W, strain BCK1, hits give low values 1.03 | locus YJL115W, strain asf1, hits give low values 1.04 | locus YJL129C, strain trk1, hits give low values 1.02 | locus YJL154C, strain vps35, hits give low values 1.01 | locus YJL164C, strain tpk1, hits give low values 1 | locus YJL166W, strain qcr8, hits give low values 1.02 | locus YJL187C, strain SWE1, hits give low values 1.03 | locus YJR066W, strain TOR1, hits give low values 0.956 | locus YKL160W, strain elf1, hits give low values 1 | locus YKR026C, strain gcn3, hits give low values 1.01 | locus YKR091W, strain srl3, hits give low values 1.01 | locus YLL001W, strain dnm1, hits give low values 0.996 | locus YLL026W, hits give low values 1.02 | locus YLL041C, strain sdh2, hits give low values 1.01 | locus YLR027C, strain aat2, hits give low values 1.02 | locus YLR113W, strain HOG1, hits give low values 1.04 | locus YLR221C, strain rsa3, hits give low values 0.994 | locus YLR258W, strain gsy2, hits give low values 1.02 | locus YLR262C, strain YPT6 (second series), hits give low values 0.974 | locus YLR320W, strain mms22, hits give low values 0.988 | locus YLR342W, strain FKS1, hits give low values 1.02 | locus YLR357W, strain rsc2, hits give low values 1.06 | locus YLR370C, strain arc18, hits give low values 1.02 | locus YLR384C, strain iki3, hits give low values 1.03 | locus YML120C, strain ndi1, hits give low values 1 | locus YMR058W, strain fet3, hits give low values 1.02 | locus YMR125W, strain sto1, hits give low values 1.01 | locus YMR129W, hits give low values 1.02 | locus YMR205C, strain PFK2, hits give low values 1.04 | locus YMR231W, strain pep5, hits give low values 1.03 | locus YNL071W, strain lat1, hits give low values 1 | locus YNL183C, strain NPR1, hits give low values 0.954 | locus YNL209W, strain ssb2, hits give low values 1.02 | locus YNL248C, strain rpa49, hits give low values 1 | locus YNL322C, strain KRE1 (second series), hits give low values 1.02 | locus YNR049C, strain mso1, hits give low values 1.02 | locus YOR001W, strain rrp6, hits give low values 1.01 | locus YOR070C, strain gyp1, hits give low values 1.02 | locus YOR080W, strain dia2, hits give low values 1.03 | locus YOR083W, strain WHI5, hits give low values 0.968 | locus YOR106W, strain vam3, hits give low values 1.01 | locus YOR231W, strain MKK1, hits give low values 1.03 | locus YOR265W, strain rbl2, hits give low values 1.02 | locus YOR270C, strain vph1, hits give low values 0.932 | locus YOR290C, strain snf2, hits give low values 1.01 | locus YPL051W, strain arl3, hits give low values 1.01 | locus YPL078C, strain atp4, hits give low values 1 | locus YPL106C, strain sse1, hits give low values 1.02 | locus YPL240C, strain hsp82, hits give low values 1.04 | locus YPL256C, strain CLN2, hits give low values 1.12
